40 compounds from PubChem BioAssay (Tox21) can be followed below.

Inconclusive results are not listed. Unmarked numbers belong to inactive results. Calls come from the whole dose curve; as a rule, active = well fitted cell-killing curve with a large enough effect in the repeat runs; inconclusive = weak or mixed curves, or effect the other way; inactive = flat fitted curve, though single readings scatter.
% is set by controls: 0 for no effect and ±100 for the full control effect.

This assay in a line: qHTS RealTime-Glo MT Cell Viability Assay in HEK293 cells - 24 hour (AID 1224886). Note: top concentration of the series differs between compounds; nearly all actives have a fitted effect of over 50% in size. Particulars: RealTime-Glo luminescence; series mostly up to 76.8 µM; activity change, negative = cytotoxicity: at the top concentration. The source says:
National Center for Advancing Translational Sciences [NCATS]
NIH Chemical Genomics Center [NCGC]
U.S. Environmental Protection Agency [EPA]
National Institutes of Environmental Health Sciences [NIEHS]
National Toxicology Program [NTP]
U.S. Food and Drug Administration [FDA]
Measure of cell viability is critical in the cell-base assay. Analysis of cell viability is necessary for the characterization of cell responses to cytotoxic drugs and environmental stress. A RealTime-Glo MT Cell Viability Assay to monitor cell viability in real time of continues cell culture during 40 hours of compound treatment was used to screen Tox21 10K library compounds in Hek293 cells. The RealTime-Glo MT Cell Viability Assay is a nonlytic, homogeneous, bioluminescent method to measure cell viability in real time using a simple, plate-based method. The assay involves adding NanoLuc luciferase and a cell-permeant prosubstrate to cells in culture. Viable cells reduce the proprietary prosubstrate to generate a substrate for NanoLuc luciferase. This substrate diffuses from cells into the surrounding culture medium, where it is rapidly used by the NanoLuc Enzyme to produce a luminescent signal. The signal correlates with the number of viable cells, making the assay well suited for cytotoxicity studies.
Tox21 Assay Protocol Summary:
The mixture of Hek293 cell suspension and reagents were dispensed at 600cells/6 ul/well in 1536-well tissue culture treated black solid bottom plates using a Multidrop dispenser. After the assay plates were incubated at a 37 C/5% CO2 incubator for 5 hours, 23 nL of compounds dissolved in DMSO, positive and negative controls was transferred to the assay plate by a pintool work station. The plates were incubated at 37 C for 40 hours. The luminescence intensity were measured at 0h, 8h, 16h, 24h, 32h and 40h time points using ViewLux plate reader during compound treatment.
Turning to `Cc1ccc(O)c([N+](=O)[O-])c1`, the “activity change, negative = cytotoxicity” value was -12.1%.

For `CCCCCCCCCCCCCCBr`, the “activity change, negative = cytotoxicity” value is 1.93%.

Take `CCCCNCC`: the “activity change, negative = cytotoxicity” value is -0.159%.

In the case of `C=CC(=O)OCCOCCOCC`, the “activity change, negative = cytotoxicity” value is 18.9%.

`CC(C)(O)CCCC1=CCC(C=O)CC1` (stereo not given): the “activity change, negative = cytotoxicity” value was -18.5%.

Turning to `COCc1nnc(-c2ccc[n+]([O-])c2)n1-c1c(Cl)c(Cl)cc2[nH]c(=O)c(=O)[nH]c12`, the “activity change, negative = cytotoxicity” value was -3.99%.

With `CN1CCN(C(=O)C2CCCCC2)CC1`, the “activity change, negative = cytotoxicity” value is 0.371% [at 35.3 µM].

Turning to `N=C(N)N1CCc2ccccc2C1`, the activity change, negative = cytotoxicity was 2.27% [at 6.97 µM].

As for `CC(C)(C)OC=O`, the “activity change, negative = cytotoxicity” value is 9.16%.

Consider `O=C(CCBr)N1CCN(C(=O)CCBr)CC1`, for which the “activity change, negative = cytotoxicity” value is -0.733% [at 35.3 µM].

For `COc1ccccc1N1CCN(CC(O)COc2cc(OC)c(OC)c(OC)c2)CC1` (stereo not given), the “activity change, negative = cytotoxicity” value was 3.87% [at 35.3 µM].

Turning to `CCCCCCCOC(C)=O`, the “activity change, negative = cytotoxicity” value is 1.28%.

`CC/C=C\CCCCCCCCCCOC(C)=O`: the “activity change, negative = cytotoxicity” value was 2.52%.

Regarding `Cc1ccccc1C#N`, the “activity change, negative = cytotoxicity” value is 10.8%.

Take `CC(O)C(CO)C(C)O` (stereo not given): the “activity change, negative = cytotoxicity” value was 5.77%.

Turning to `CCN(CC)CC`, the “activity change, negative = cytotoxicity” value was -12.7%.

In the case of `c1cc2ccc3ccc4ccc5cccc6c(c1)c2c3c4c56`, the activity change, negative = cytotoxicity was 0.461% [at 2.72 µM].

On to `O=C[C@@H](O)[C@H](O)[C@H](O)CO`, for which the “activity change, negative = cytotoxicity” value is -3.15%.

Turning to `NC[C@H]1O[C@H](O[C@H]2[C@H](O)[C@@H](O[C@H]3O[C@H](CO)[C@@H](O)[C@H](N)[C@H]3O)[C@H](N)C[C@@H]2N)[C@H](N)[C@@H](O)[C@@H]1O`, the activity change, negative = cytotoxicity is 5.12% [at 15.8 µM].

Regarding `CCCc1ncc(C(=O)O)s1`, the “activity change, negative = cytotoxicity” value is 3.78% [at 35.3 µM].

On to `O=C(O)CCCCCCCCCC(=O)O`, for which the “activity change, negative = cytotoxicity” value is 1.68%.

With `CCCCCCCCCCCCCCCC(=O)OC`, the activity change, negative = cytotoxicity is -2.1% [at 15.8 µM].

For `CCCCCCCCOCCC#N`, the “activity change, negative = cytotoxicity” value was -0.596%.

For `CCCC(=O)OC`, the “activity change, negative = cytotoxicity” value is -1.04%.

Turning to `CC(C)CC(O)Cc1ccccc1` (stereo not given), the “activity change, negative = cytotoxicity” value is 2.81%.

`Cc1cc2c(cc1CC(=O)c1sccc1S(=O)(=O)Nc1onc(C)c1Cl)OCO2`: the “activity change, negative = cytotoxicity” value was 3.11% [at 35.3 µM].

For the compound `CC(=O)Oc1ccc(C(C)=O)cc1`, the “activity change, negative = cytotoxicity” value is -5.86%.

For the compound `CCCCc1ccc(Cl)cc1`, the “activity change, negative = cytotoxicity” value was 0.0968%.

Take `CCOC(=O)c1ccc(N(C)C)cc1`: the “activity change, negative = cytotoxicity” value was -9.27%.

Consider `C/C=C(\C)C=O`, for which the “activity change, negative = cytotoxicity” value was 11.2%.

On to `CC(C)(C)c1ccc(N)cc1`, for which the “activity change, negative = cytotoxicity” value was -1.57%.

Consider `Cc1ccc(O)c(C(=O)c2ccccc2)c1`, for which the “activity change, negative = cytotoxicity” value was -9.02%.

Consider `COC(=O)C(c1ccccc1Cl)N1CCc2sccc2C1` (stereo not given), for which the “activity change, negative = cytotoxicity” value was -7.54% [at 35.3 µM].

As for `CCN1CCN(C(=O)N[C@@H](C(=O)N[C@@H]2C(=O)N3[C@@H]2SC(C)(C)[C@H]3C(=O)O)c2ccccc2)C(=O)C1=O`, the “activity change, negative = cytotoxicity” value is 7.45% [at 35.3 µM].

On to `C/C=C/C(=O)CCCC`, for which the “activity change, negative = cytotoxicity” value was 8.62%.

On to `CO/N=C(\C(=O)O)c1csc(NC(=O)CCl)n1`, for which the “activity change, negative = cytotoxicity” value is 2.7% [at 35.3 µM].

With `Cc1ccc(NC(N)=O)cc1`, the “activity change, negative = cytotoxicity” value is 7.55%.

Consider `COc1cc(S(N)(=O)=O)cc(C(=O)O)c1OC`, for which the “activity change, negative = cytotoxicity” value was 1.71% [at 35.3 µM].

Turning to `CCCCCCC(O)CO` (stereo not given), the “activity change, negative = cytotoxicity” value is 1.44%.

Take `CCCOc1ccc(C(=O)OCCN(CC)CC)cc1N`: the “activity change, negative = cytotoxicity” value is -4.71% [at 35.3 µM].
